# Compound activity deposited in PubChem by National Center for Advancing Translational Sciences (NCATS).
# ALOX12 inh – inhibitors of human 12S-lipoxygenase ALOX12; purified 12hLO, xylenol orange hydroperoxide absorbance; Potency, µM (series often up to 108 µM), for inactives: top-dose activity change, negative = inhibition, most hits filed as inhibitors; 580,000 compounds, 1.1% hits; P18054; note: potency is the fitted concentration of half-maximal effect
# Target sequence (P18054 whole entry, looked up): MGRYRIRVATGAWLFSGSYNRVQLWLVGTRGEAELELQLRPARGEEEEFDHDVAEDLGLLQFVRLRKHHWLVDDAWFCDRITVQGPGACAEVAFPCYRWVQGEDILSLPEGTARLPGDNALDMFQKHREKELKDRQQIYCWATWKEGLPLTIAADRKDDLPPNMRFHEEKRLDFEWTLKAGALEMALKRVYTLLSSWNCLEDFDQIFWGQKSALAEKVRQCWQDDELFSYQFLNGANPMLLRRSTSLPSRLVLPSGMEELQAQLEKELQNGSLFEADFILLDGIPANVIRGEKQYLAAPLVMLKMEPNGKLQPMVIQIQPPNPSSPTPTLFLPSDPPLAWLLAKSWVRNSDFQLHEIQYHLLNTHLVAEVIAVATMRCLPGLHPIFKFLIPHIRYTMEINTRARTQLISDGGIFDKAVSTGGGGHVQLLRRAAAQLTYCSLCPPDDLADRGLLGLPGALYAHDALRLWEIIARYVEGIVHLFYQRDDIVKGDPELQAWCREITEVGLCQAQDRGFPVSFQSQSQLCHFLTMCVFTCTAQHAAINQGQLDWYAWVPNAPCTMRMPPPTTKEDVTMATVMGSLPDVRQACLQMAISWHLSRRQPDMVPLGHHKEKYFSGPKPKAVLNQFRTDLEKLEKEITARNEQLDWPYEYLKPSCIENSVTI
#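 Purified human 12hLO (150 nM final) in 25 mM Hepes, 0.01% Triton X-100, pH 7.0 was preincubated 15 min at room temperature with compound. Then 40 uM arachidonic acid was added, 30 min. Hydroperoxide was read by Fe-XO absorbance ratio 573/405 nm.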
# HT1080 IDH1KD tx – HT-1080 IDH1 knockdown cell toxicity (counter line) | Potency, µM (titrated, usually from 46.1 µM), for inactives: at the top dose activity, negative = toxicity, usual class: cytotoxic | HT-1080 IDH1 knockdown viability, ATP luminescence, 48 h | AID 686971 | 360,000 compounds, 2% hits;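 note: potency is the fitted concentration of half-maximal effect; 0% = DMSO wells and -100% = cell-free medium wells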
#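 Knockdown cells (IDH1KD HT-1080) received compounds 2 h after plating at 750 cells/well and were kept 48 h at 37 °C in 5% FBS RPMI. A CellTiter-Glo luminescence read gave % activity for curve fitting.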
# TDP1 cell noCPT – qHTS for Inhibitors of human tyrosyl-DNA phosphodiesterase 1 (TDP1): qHTS in cells in absence of CPT | 420,000 compounds, 15% hits | Potency, µM (series often up to 46.2 µM), for inactives: at the top dose activity change, negative = growth inhibition, actives largely listed as inhibitors | DT40 Tdp1-/- hTDP1 cells, no CPT, ATP luminescence, 48 h; note: potency is the fitted concentration of half-maximal effect; nearly all actives have a fitted effect of over 55% in size
#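 Chicken DT40 Tdp1-/- cells complemented with human TDP1, screened without camptothecin (DMSO vehicle only), 400 cells/well. Compounds pin-transferred, cells incubated at 37 °C for at least 48 hr. Growth read as ATP-dependent luminescence (CellTiter-Glo, 30 min at RT).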
# IL-1B inflam inh – blocks inflammasome-driven IL-1 beta release; THP-1 LPS/ATP IL-1B secretion, AlphaLISA, 16 h; stronger effect = lower value; activity change, % at 57.5 µM; 360,000 compounds, 4.7% hits; AID 743279; in the data active = activity change below about -50%; inconclusive = mostly about -30% to -49%
#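 THP-1 cells pretreated 1 hr with compounds (up to 57.5 uM final), then stimulated with LPS (250 ng/mL final) plus ATP (1.25 mM final); secreted IL-1B measured by AlphaLISA after 16 hr, decreased signal indicating inhibition.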
# DT40 TDP1 CPT – growth inhibition of DT40 Tdp1-/-;hTDP1 cells with camptothecin (screen for TDP1 inhibitors); chicken DT40 Tdp1-/-;hTDP1 cells + 20 nM CPT, ATP luminescence, 48 h; AID 686979; 420,000 compounds, 12% hits; Potency, µM (titrated, usually from 46.2 µM), for the others: top-dose activity change, negative = growth inhibition, hits mostly inhibitors; note: potency is the fitted concentration of half-maximal effect; nearly all actives have a fitted effect of over 55% in size
#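 Cell growth measured by CellTiter-Glo luminescence after a minimum 48 h, 37 C compound exposure with 20 nM CPT in Tdp1-knockout DT40 cells stably expressing hTDP1, seeded 400/well; qHTS titration format.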
# HT1080-NT tox – kills 2HG-producing HT-1080-NT fibrosarcoma cells; HT-1080-NT fibrosarcoma viability, CellTiter-Glo ATP luminescence, 48 h; Potency, µM (highest dose often 46.1 µM), for the others: at the highest dose activity, negative = less viability, usual class: cytotoxic; 360,000 compounds, 1.6% hits;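 note: NT is the 2HG producing partner of a matched IDH1 knockdown line; potency is the fitted concentration of half-maximal effect; 0% = DMSO-treated cells and -100% = media-only wells without cells; nearly all actives have a fitted effect of over 55% in size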
#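 Viability by CellTiter-Glo luminescence after 48 h compound exposure at 37C of HT-1080-NT cells (750/well, RPMI, 5% FBS). % activity scaled between DMSO wells and medium-only wells, then curve-fitted and categorized by curve class.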
# The depositor's hits bear a star; ? = inconclusive; . = no result given; ! = repeats disagree; [ ] = dose if it differs, or a comment. The full list was thinned out, with hits kept by preference. Unless noted, calls come from the whole dose curve; as a rule, active = well fitted curve in the direction sought with a large enough effect; inconclusive = small, poorly fitted or top-dose-only effect, or another doubt; inactive = no such curve, though single readings can be large; an effect the other way counts as inactive or inconclusive. Unless noted, % is set by controls: 0 for no effect and ±100 for the full control effect.
SMILES,ALOX12 inh,HT1080 IDH1KD tx,TDP1 cell noCPT,IL-1B inflam inh,DT40 TDP1 CPT,HT1080-NT tox
O=C1c2ccccc2C(=O)c2c1ccc1c(=O)n(-c3ccccc3)[nH]c21,-9.9%,11.4%,23.1µM*,-11.7,?,8.1%
Cn1nc(-c2ccco2)cc1[C@H]1CN2CC[C@H]1C[C@@H]2CNC(=O)c1cccs1,38.6%[176 µM],.,.,.,.,.
CCCS(=O)(=O)Nc1ccc2n(c1=O)C[C@H]1C[C@@H]2CN(Cc2cn(C)c3ccccc23)C1,68.1%,.,.,.,.,.
CCCN(CCC)c1c([N+](=O)[O-])cc(S(N)(=O)=O)cc1[N+](=O)[O-],?,.,30.6µM*,.,?,.
Cn1cccc1/C=C1/C(=O)NC(=O)N(Cc2ccccc2)C1=O,-19.9%,?,2.31µM*,-21.8,4.61µM*,-17.4%
CN1C(=O)CN=C(c2ccc[nH]2)c2cc(Cl)ccc21 (tested in a mixture with another compound),9.7%,-15.6%,1.3µM*,-1.0,1.64µM*,-13.5%
O=C(Nc1cccnc1)c1ccc(Cl)c(S(=O)(=O)N2CCCCCC2)c1,-18.3%,?,?,-21.1,?,?
CCOC(=O)[C@]12Cc3cc(C)ccc3[C@H]1N(C)C(=O)c1ccccc12,?,-16.2%,16.4µM*,-13.1,16.4µM*,0.3%
Cc1ccccc1C(O)(Cc1ccccc1)C1CN2CCC1CC2 (configuration not stated),?,?,17.8µM*,?,17.8µM*,?
C1CC(N(CC2CC2)C2CNC2)CCO1,34.0%,.,.,.,.,.
COCc1cn(C[C@H]2CC3CCN2C[C@@H]3C(=O)N2CCN(c3ccccc3OC)CC2)nn1 (some centres not stated),1.2%,.,.,.,.,.
O=C1C(Cl)=C(Cl)C(=O)C(Cl)=C1Cl,.,.,2.91µM*,.,4.61µM*,.
Cc1oc(-c2ccc(Cl)cc2)nc1CS(=O)CC(=O)N1CCC2(CC1)OCCO2 (configuration not stated),-14.2%,-13.0%,-8.4%,-5.4,-5.5%,1.6%
Cc1ccc(N2CCN(C(=O)C3CCC(CNS(=O)(=O)c4ccc(Br)s4)CC3)CC2C)cc1 (configuration not stated),?,.,4.61µM*,.,7.31µM*,.
O=C1NC(=O)N(c2ccc(Br)cc2)C(=O)/C1=C/c1ccsc1,?,-1.7%,-24.4%,-16.6,-27.5%,-11.5%
O=C(Nc1ccc(Cl)cc1)Nc1ccc(Cl)c(Cl)c1,-0.3%,?,2.91µM*,-87.3*,4.61µM*,?
CCCCn1c(NS(=O)(=O)c2ccccc2)c(C(=O)OCC)c2nc3ccccc3nc21,0.3%,-14.9%,20.6µM*,-22.7,?,?
COCC(=O)NC[C@H]1C[C@@H]2CCN1C[C@@H]2CN1CCc2ccccc2C1,-0.5%[176 µM],.,.,.,.,.
COc1ccc(-c2cc([C@H]3CN4CC[C@H]3C[C@@H]4CN)n(C)n2)cc1OC,101.2%[176 µM],.,.,.,.,.
O=c1[nH]c(=O)n(Cc2ccccc2)c(O)c1/C=C1\C=Nc2ccccc21,?,-0.9%,?,32.5,?,-3.4%
CCOc1cc(CN2CCN(C(=O)Cc3ccccc3)CC2)ccc1OC,0.501µM*,-4.8%,?,0.3,-25.0%,1.3%
CCC(CC)c1cc([C@H]2CN3CC[C@H]2C[C@@H]3CNC(=O)c2ccc(C)cc2)nc(-c2ccncc2)n1,6.1%,.,.,.,.,.
Cc1ccc(-c2nc3ccccc3c(=O)n2-c2ccc(O)cc2)cc1,8.9%,2.3%,4.11µM*,48.2,2.59µM*,0.2%
CC(=O)c1ccc(N2CCN(S(=O)(=O)c3cc(-c4onc(C)c4C)ccc3C)CC2)cc1,-15.5%,.,9.2µM*,.,8.2µM*,.
CCOc1ccc(/C=C2/C(=O)NC(=O)N(CCc3ccc(F)cc3)C2=O)cc1,?,0.4%,9.0%,3.7,6.2%,1.4%
SMILES,ALOX12 inh,HT1080 IDH1KD tx,TDP1 cell noCPT,IL-1B inflam inh,DT40 TDP1 CPT,HT1080-NT tox
CC1CC(C)CC(C)C(O)C(C#N)=CC=CCC(C2CCCC2C(=O)O)OC(=O)CC(O)C(C)C1 (configuration not stated),5.1%,0.184µM*,0.103µM*,-103.2*,0.0082µM*,0.0092µM*
Cc1ccccc1CC(=O)N1CCN(C(C)c2nc(C3CC3)no2)CC1 (configuration not stated),-7.0%,.,.,.,.,.
COc1ccc([C@@H]2CN(c3nccc(C)n3)[C@@H]3C4CCN(CC4)[C@@H]32)cc1,48.2%,.,.,.,.,.
CN(C)CC/C=C1/c2ccccc2Sc2ccc(Cl)cc21,?,?,29.1µM*!,-62.7*!,?,?
COc1cccc(NP(=O)(Oc2ccccc2)Oc2ccccc2)c1,-12.3%,?,3.66µM*,?,5.17µM*,?
CN(C[C@H](Cc1ccccc1)N(C[C@H](c1ccccc1)N(CCc1ccccc1)N=O)N=O)N=O,-4.6%,-4.5%,16.4µM*,-17.6,?,7.6%
COc1ccc(OC)c(N2C(=O)NC(=O)/C(=C\c3ccc([N+](=O)[O-])s3)C2=O)c1,?,-18.0%,?,?,16.4µM*,-13.2%
COC(=O)C1=C(C(=O)OC)C2OC1c1cc3ccccc3cc12,-8.3%,3.26µM*,0.731µM*,0.0,0.461µM*,?
Cc1noc(C)c1S(=O)(=O)N1[C@H]2CC[C@@H]1c1cnc(-c3ccc(F)cc3)nc1C2,20.3%,.,.,.,.,.
COc1cc2c(cc1O)-c1c(O)c(OC)cc3c1[C@H](C2)N(C)CC3,.,.,?,.,-43.2%,.
O=C(NC1CCCCC1)N1C[C@@H]2C[C@H](C1)c1ccc(C3CCCCC3)c(=O)n1C2,-30.9%[176 µM],.,.,.,.,.
CC12CCC3C(CCC4(O)CC(O)CCC34C=O)C1(O)CCC2C1=CC(=O)OC1 (configuration not stated),-3.2%,1.46µM*,7.31µM*,?,10.3µM*,1.64µM*
O=C(COc1ccc(Br)cc1)N1CCN(Cc2ccc3c(c2)OCO3)CC1,?,-14.4%,-12.8%,-59.6*,?,-0.4%
FC(F)(F)c1cccc(-n2nnnc2C2(N3CCCCC3)CCCCC2)c1,5.0%,.,.,.,.,.
Cc1ncc2c(n1)C[C@@H]1CC[C@H]2N1C(=O)NCc1ccccc1,32.9%,.,.,.,.,.
O=C(Nc1ccc(Oc2ccccc2)cc1)c1ccc(F)c(S(=O)(=O)N2CCN(c3cccc(Cl)c3)CC2)c1,?,.,3.66µM*,.,1.84µM*,.
